According to PubChem BioAssay (NCATS):
A number with no mark means an inactive call. Inconclusive results are not listed. A call without a number means that no potency is given here. Active and inactive are the calls of the source. The call rests on the fitted dose curve; in most records, active means well fitted curve in the direction sought with a large enough effect; inconclusive means small, poorly fitted or top-dose-only effect, or another doubt; inactive means no such curve, though single readings can be large; an effect the other way counts as inactive or inconclusive.

Experiments:
[1] = target: Calcium and integrin-binding protein 1 (Homo sapiens) (UniProt Q99828); experiment: Primary qHTS for Identification of Calcium Integrin Binding Protein 1 (CIB1) Competitor (AID 1508620);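 further: GST tagged CIB1 binding a fluorescein labelled alphaIIb integrin peptide tracer; top concentration of the series differs between compounds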
Calcium and integrin-binding protein 1 (Homo sapiens), sequence (Q99828 whole entry, looked up): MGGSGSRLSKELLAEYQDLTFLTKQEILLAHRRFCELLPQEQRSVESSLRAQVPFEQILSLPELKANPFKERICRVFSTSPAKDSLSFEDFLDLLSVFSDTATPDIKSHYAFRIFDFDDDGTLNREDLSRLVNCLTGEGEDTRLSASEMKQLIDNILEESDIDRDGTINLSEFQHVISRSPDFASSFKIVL
Procedure, shortened: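 CIB1-GST (1 uM final) and compound incubated 15 min at room temperature before adding FITC-alphaIIb peptide tracer (100 nM final). Competition for binding read by fluorescence polarization (ex 480, em 540) after another 15 min at room temperature.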

[2] = Primary qHTS for inhibitors of nuclear receptor binding SET domain protein 2 (NSD2) in an isogenic RCH-ACV NSD2 p.E1099K mutant (9B) (AID 1645876); further: nearly all actives have a fitted effect of over 70% in size; further: potency means the concentration at half of the fitted maximal effect
[3] = target: Phospholipid hydroperoxide glutathione peroxidase GPX4 (Homo sapiens) (UniProt P36969); experiment: Primary qHTS Assay for Inhibitors of Recombinant Selenoprotein Glutathione Peroxidase 4 (GPX4) (AID 1845192); further: nearly all actives have a fitted effect of over 65% in size
Phospholipid hydroperoxide glutathione peroxidase GPX4 (Homo sapiens), sequence (P36969 whole entry, looked up): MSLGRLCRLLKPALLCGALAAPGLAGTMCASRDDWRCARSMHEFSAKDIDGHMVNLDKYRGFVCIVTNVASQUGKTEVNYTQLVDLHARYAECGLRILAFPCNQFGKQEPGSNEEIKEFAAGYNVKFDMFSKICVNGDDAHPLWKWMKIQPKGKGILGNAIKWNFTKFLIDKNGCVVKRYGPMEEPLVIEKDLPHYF
Procedure, shortened: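 NADPH consumption followed by fluorescence at 340/450 nm, t=0 and after 15 min at room temperature. Reaction started with cumene hydroperoxide (0.5 mM final) after 30 min compound–GPX4 preincubation; final 200 nM GPX4, 100 nM GR, 1 mM GSH, 0.5 mM NADPH.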

[4] = target: Luciferin 4-monooxygenase (Photinus pyralis) (UniProt P08659); experiment: Primary firefly luciferase (FLuc) qHTS assay for identification of artifact compounds. (AID 1845220); details: outcome: dose series up to 54.1 µM unless noted; further: nearly all actives have a fitted effect of over 60% in size
Procedure, shortened: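 Compounds sat 15 min at room temperature with 10 uM luciferin and 10 uM ATP (pH 7.6 Tris acetate). Firefly luciferase (10 nM final) was then added, and luminescence was read 5 min later. Data normalized to no-enzyme and DMSO controls were Hill-fitted.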

[5] = Primary fluorescence-based thiol-reactive (MSTI) qHTS assay for identification of artifact compounds. (AID 1845221);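 further: thiol-reactive compounds lower the probe fluorescence signal; nearly all actives have a fitted effect of over 65% in size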
Procedure, shortened: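 qHTS titration of compound; 4 uM MSTI, PBS pH 7.4, 2% DMSO; 1 h RT, dark; fluorescence 525/598 nm; normalized to Acetyl-MSTI and MSTI; 4-parameter Hill fit.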

[6] = test system: Nanoluciferase (engineered Oplophorus gracilirostris luciferase); experiment: Primary Nanoluciferase (NLuc) qHTS assay for identification of artifact compounds. (AID 1845222)
Procedure, shortened: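 Luminescence from secreted NLuc (filtered, 1:55-diluted S16 cell medium) read 5 min after Nano-Glo substrate; compounds preincubated 15 min, RT. Hill fits of inhibition normalized to DMSO and no-enzyme.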

[7] = Primary redox qHTS assay for identification of artifact compounds. (AID 1845223)
Procedure, shortened: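 Redox-cycling detection via DTT (250 uM final) oxidation coupled to Amplex Red (25 uM)/HRP (250 mU/mL) in HBSS. 15 min preincubation plus 30 min after DTT, room temperature. Ex/Em 525/598 nm; 4-parameter Hill fit against DMSO and 10 uM DA3003.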

CRL-7250 = normal cell line; experiment: Cytotoxic Profiling of Annotated Libraries Using Quantitative High-Throughput Screening (AID 1296008); details: Five cell lines viability, CellTiter-Glo ATP luminescence, 48-72 h; max response: stronger effect = lower value; further: nearly all actives have a fitted effect of over 60% in size; further: potency means the concentration at half of the fitted maximal effect
Procedure, shortened: (§1)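 Cytotoxicity was measured as CellTiter-Glo ATP luminescence, read after 10 min at room temperature. Compound treatment of the cells lasted 48 or 72 hr at 37 degrees Celsius in a qHTS format.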

HEK293 = experiment: as above; details: Five cell lines viability, CellTiter-Glo ATP luminescence, 48-72 h; max response: stronger effect = lower value
Procedure, shortened: as §1

NIH3T3 = experiment: as above; details: Five cell lines viability, CellTiter-Glo ATP luminescence, 48-72 h; max response: stronger effect = lower value
Procedure, shortened: as §1

C33A = experiment: Primary qHTS to identify gynecologic anti-cancer compounds using libraries of approved drugs and bioactive compounds (AID 1345084); details: Gynecologic cancer cell panel viability, ATPlite luminescence, 48 h; series mostly up to 57.5 µM; further: nearly all actives have a fitted effect of over 55% in size; further: potency means the concentration at half of the fitted maximal effect
Procedure, shortened: (§2)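 Cells, 1,000 per well, were allowed to settle for 16 h at 37 C before compound addition. Five concentrations were tested for 48 h, and viability was read by ATPlite luminescence after 15 min at room temperature.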

CAOV3 = experiment: as above; details: Gynecologic cancer cell panel viability, ATPlite luminescence, 48 h; series mostly up to 57.5 µM
Procedure, shortened: as §2

CASKI = experiment: as above; details: Gynecologic cancer cell panel viability, ATPlite luminescence, 48 h; series mostly up to 57.5 µM
Procedure, shortened: as §2

Es-2 = experiment: as above; details: Gynecologic cancer cell panel viability, ATPlite luminescence, 48 h; series mostly up to 57.5 µM
Procedure, shortened: as §2

Hek293T = experiment: as above; details: Gynecologic cancer cell panel viability, ATPlite luminescence, 48 h, control line for the selectivity index; series mostly up to 57.5 µM
Procedure, shortened: as §2

JEG-3 = experiment: as above; details: Gynecologic cancer cell panel viability, ATPlite luminescence, 48 h; series mostly up to 57.5 µM
Procedure, shortened: as §2

OV90 = experiment: as above; details: Gynecologic cancer cell panel viability, ATPlite luminescence, 48 h; series mostly up to 57.5 µM
Procedure, shortened: as §2

PA-1 = experiment: as above; details: Gynecologic cancer cell panel viability, ATPlite luminescence, 48 h; series mostly up to 57.5 µM
Procedure, shortened: as §2

Tov-21-G = experiment: as above; details: Gynecologic cancer cell panel viability, ATPlite luminescence, 48 h; series mostly up to 57.5 µM
Procedure, shortened: as §2

Tov112D = experiment: as above; details: Gynecologic cancer cell panel viability, ATPlite luminescence, 48 h; series mostly up to 57.5 µM
Procedure, shortened: as §2

SMILES: CN1C(=O)CN=C(c2ccccc2Cl)c2cc(Cl)ccc21
- Potency [1]: inactive
- Potency [2]: inactive
- Potency [3]: inactive
- outcome [4]: inactive
- Potency [5]: inactive
- Potency [6]: inactive
- Potency [7]: inactive
- outcome (CRL-7250): inactive
- max response (HEK293): -5.69%
- max response (NIH3T3): 4.35%
- Potency (C33A): inactive
- Potency (CAOV3): inactive
- Potency (CASKI): inactive
- Potency (Es-2): inactive
- Potency (Hek293T): inactive
- Potency (JEG-3): inactive
- Potency (OV90): inactive
- Potency (PA-1): inactive
- Potency (Tov-21-G): inactive
- Potency (Tov112D): inactive

SMILES: Cc1cccc(NC(=O)N[C@H]2CN(C)c3ccccc3C(c3ccccc3)=N2)c1
- Potency [1]: inactive
- Potency [3]: inactive
- outcome [4]: inactive
- Potency [5]: inactive
- Potency [7]: inactive
- max response (CRL-7250): -1.7%
- max response (HEK293): -2.16%
- max response (NIH3T3): -5.29%
- Potency (C33A): inactive
- Potency (CAOV3): inactive
- Potency (CASKI): inactive
- Potency (Es-2): inactive
- Potency (Hek293T): inactive
- Potency (JEG-3): inactive
- Potency (OV90): inactive
- Potency (PA-1): inactive
- Potency (Tov-21-G): inactive
- Potency (Tov112D): inactive

SMILES: COc1cc(O)c2c(c1)/C=C/C[C@@H](O)[C@@H](O)C(=O)CCC[C@H](C)OC2=O
- Potency [1]: inactive
- Potency [3]: inactive
- outcome [4]: inactive
- Potency [5]: inactive
- Potency [6]: inactive
- Potency [7]: inactive
- Potency (CRL-7250): 14.3 µM (active)
- max response (HEK293): 0.301%
- max response (NIH3T3): -5.04%
- Potency (C33A): inactive
- Potency (CAOV3): inactive
- Potency (CASKI): inactive
- Potency (Es-2): inactive
- Potency (Hek293T): inactive
- Potency (JEG-3): inactive
- Potency (OV90): inactive
- Potency (PA-1): inactive
- Potency (Tov-21-G): inactive
- Potency (Tov112D): inactive

SMILES: CC(=O)N1N=C(c2ccc(N)cc2)c2cc3c(cc2C[C@H]1C)OCO3
- Potency [1]: inactive
- outcome [4]: inactive
- Potency [6]: inactive
- Potency [7]: inactive
- max response (CRL-7250): -0.992%
- max response (HEK293): -4.81%
- max response (NIH3T3): -2.08%
- Potency (C33A): inactive
- Potency (CAOV3): inactive
- Potency (CASKI): inactive
- Potency (Es-2): inactive
- Potency (Hek293T): inactive
- Potency (JEG-3): inactive
- Potency (OV90): inactive
- Potency (PA-1): inactive
- Potency (Tov-21-G): inactive
- Potency (Tov112D): inactive

SMILES: C[C@]12CC[C@H]3[C@@H](CCC4=C/C(=N/OCC(=O)O)CC[C@@]43C)[C@@H]1CC[C@@H]2O
- Potency [1]: inactive
- Potency [2]: inactive
- Potency [3]: inactive
- outcome [4]: inactive
- Potency [5]: inactive
- Potency [6]: inactive
- Potency [7]: inactive
- max response (CRL-7250): -2.05%
- max response (HEK293): -5.05%
- max response (NIH3T3): 3.02%
- Potency (C33A): inactive
- Potency (CAOV3): inactive
- Potency (CASKI): inactive
- Potency (Es-2): inactive
- Potency (Hek293T): inactive
- Potency (JEG-3): inactive
- Potency (OV90): inactive
- Potency (PA-1): inactive
- Potency (Tov-21-G): inactive
- Potency (Tov112D): inactive

SMILES: C[C@]12CCC(=O)C=C1CC[C@@H]1[C@@H]2[C@@H](O)C[C@]2(C)C(=O)CC[C@@H]12
- Potency [1]: inactive
- Potency [2]: inactive
- outcome [4]: inactive
- Potency [5]: inactive
- Potency [6]: inactive
- Potency [7]: inactive
- outcome (CRL-7250): inactive
- max response (HEK293): -2.71%
- max response (NIH3T3): 2.17%
- Potency (C33A): inactive
- Potency (CAOV3): inactive
- Potency (CASKI): inactive
- Potency (Es-2): inactive
- Potency (Hek293T): inactive
- Potency (JEG-3): inactive
- Potency (OV90): inactive
- Potency (PA-1): inactive
- Potency (Tov-21-G): inactive
- Potency (Tov112D): inactive

SMILES: Oc1ccc2c3c1O[C@H]1c4[nH]c5c(N=C=S)cccc5c4C[C@@]4(O)[C@@H](C2)N(CC2CC2)CC[C@]314
- Potency [3]: inactive
- outcome [4]: inactive
- Potency [5]: inactive
- Potency [6]: inactive
- Potency [7]: inactive
- max response (CRL-7250): 1.1%
- max response (HEK293): -0.6%
- max response (NIH3T3): -11%
- Potency (C33A): inactive
- Potency (CAOV3): inactive
- Potency (CASKI): inactive
- Potency (Es-2): inactive
- Potency (Hek293T): inactive
- Potency (OV90): inactive
- Potency (PA-1): inactive
- Potency (Tov-21-G): inactive
- Potency (Tov112D): inactive

SMILES: CN1CCc2cc3c(cc2[C@H]1[C@@H]1OC(=O)c2c1ccc1c2OCO1)OCO3
- Potency [2]: inactive
- Potency [3]: inactive
- outcome [4]: inactive
- Potency [5]: inactive
- Potency [6]: inactive
- Potency [7]: inactive
- max response (CRL-7250): -0.453%
- max response (HEK293): -2.62%
- max response (NIH3T3): -16.9%
- Potency (C33A): inactive
- Potency (CAOV3): inactive
- Potency (CASKI): inactive
- Potency (Es-2): inactive
- Potency (Hek293T): inactive
- Potency (JEG-3): inactive
- Potency (OV90): inactive
- Potency (PA-1): inactive
- Potency (Tov-21-G): inactive
- Potency (Tov112D): inactive

SMILES: CC(=O)O[C@H]1CC[C@H]2[C@@H]3CC[C@H]4CC(=O)C=C(C)[C@]4(C)[C@H]3CC[C@]12C
- Potency [1]: inactive
- Potency [3]: inactive
- outcome [4]: inactive
- Potency [5]: inactive
- Potency [6]: inactive
- Potency [7]: inactive
- max response (CRL-7250): -4.94%
- Potency (HEK293): 23.1 µM (active)
- max response (NIH3T3): -1.67%
- Potency (C33A): inactive
- Potency (CAOV3): inactive
- Potency (CASKI): inactive
- Potency (Es-2): inactive
- Potency (Hek293T): inactive
- Potency (JEG-3): inactive
- Potency (OV90): inactive
- Potency (PA-1): inactive
- Potency (Tov-21-G): inactive
- Potency (Tov112D): inactive

SMILES: CO[C@@H]1[C@H](O)[C@@H](O[C@@H]2C[C@H]3CC[C@@H]4C(CC[C@]5(C)[C@@H](C6=CC(=O)OC6)CC[C@]45O)[C@@]3(C)[C@H](O)C2)O[C@H](C)[C@@H]1O (stereo not given in full)
- Potency [2]: 0.0893 µM (active)
- Potency [3]: inactive
- outcome [4]: inactive
- Potency [5]: inactive
- Potency (CRL-7250): 0.112 µM (active)
- Potency (HEK293): 0.224 µM (active)
- max response (NIH3T3): 3.09%
- Potency (C33A): 0.199 µM (active)
- Potency (CAOV3): 0.631 µM (active)
- Potency (CASKI): 1.26 µM (active)
- Potency (Es-2): 0.178 µM (active)
- Potency (Hek293T): 0.224 µM (active)
- Potency (JEG-3): 0.891 µM (active)
- Potency (OV90): 1 µM (active)
- Potency (PA-1): 0.199 µM (active)
- Potency (Tov-21-G): 0.178 µM (active)
- Potency (Tov112D): 0.0891 µM (active)

SMILES: C#CCO[C@H]1CN2CCC1CC2
- Potency [1]: inactive
- Potency [2]: inactive
- Potency [3]: inactive
- outcome [4]: inactive
- Potency [5]: inactive
- Potency [6]: inactive
- Potency [7]: inactive
- max response (CRL-7250): -0.287%
- max response (HEK293): -18.5%
- max response (NIH3T3): 2.27%
- Potency (C33A): inactive
- Potency (CAOV3): inactive
- Potency (CASKI): inactive
- Potency (Es-2): inactive
- Potency (Hek293T): inactive
- Potency (JEG-3): inactive
- Potency (OV90): inactive
- Potency (PA-1): inactive
- Potency (Tov-21-G): inactive
- Potency (Tov112D): inactive
